Screening results (PubChem BioAssay)
Sm TGR block = S. mansoni TGR enzyme inhibition; Q962Y6; purified TGR, DTNB reduction, TNB absorbance 405 nm; Potency, µM (top dose mostly 114 µM), inactives show at the highest dose activity change, negative = inhibition, hits mostly inhibitors; 360,000 tested, 3% active; note: potency is the fitted concentration of half-maximal effect; % is set by controls: 0 for no effect and ±100 for the full control effect; nearly all actives have a fitted effect of over 60% in size
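First, TGR (20 nM dispensed) and NADPH were mixed with compound. Second, a 15 min room-temperature incubation followed. Third, further NADPH and then DTNB were added to start the reaction. Finally, TNB absorbance was monitored kinetically.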
Pf growth 96h = P. falciparum growth inhibition at 96 hours; P. falciparum luciferase reporter growth, 96 h; Potency, µM (highest dose often 28.7 µM), for inactives: at the highest dose activity change, negative = inhibition, actives largely listed as inhibitors; 320,000 tested, 6.9% active; note: potency is the fitted concentration of half-maximal effect; % is set by controls: 0 for no effect and ±100 for the full control effect
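96 h incubation, 37 C, 5% CO2, of luciferase-reporter P. falciparum-infected RBCs (2% hematocrit, 0.05% parasitemia final) with test compounds; endpoint luminescence.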
NS1 function inh = blocks influenza NS1 protein function | 270,000 tested, 0.4% active | Potency, µM (highest dose often 46.1 µM), for inactives: at the top dose activity, positive = more growth; calls by dose curve; note: potency is the fitted concentration of half-maximal effect; actives are rising curves; nearly all actives have a fitted effect of over 50% in size
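Compounds were scored for reversing the slow growth caused by influenza A NS1 in S. cerevisiae, measured by optical density at 600 nm. Assay medium contained 2% galactose at pH 6.0; NS1-free yeast of the same strain were the positive control.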
Pf growth 48h = P. falciparum growth inhibition at 48 hours (one generation) | Potency, µM (top dose mostly 28.7 µM), for inactives: at the highest dose activity change, negative = inhibition, most hits filed as inhibitors | 310,000 tested, 5.9% active | AID 504832 | P. falciparum luciferase growth in erythrocytes, 48 h; note: potency is the fitted concentration of half-maximal effect; % is set by controls: 0 for no effect and ±100 for the full control effect
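First compound was added to culture medium, then infected red cells at 0.1% parasitemia and 2% hematocrit (final). After incubation at 37 C under 5% CO2, luciferase detection reagent was dispensed and light output recorded.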
Cycloheximide cs = counter-screen for Shiga toxin inhibitors: cycloheximide protein synthesis inhibition; cell reporter, cycloheximide protein synthesis inhibition counterscreen; max response, %; 300,000 tested, 12% active; AID 2314; in the data active = max response mostly above about 13%, no sharp cut-off; inactive = mostly below about 14%; note: read at 38.3 µM for the half of the compounds with a filed dose; 0% is about no effect
Shiga toxin inh = blocks Shiga toxin action in Vero cells; Vero cells, Shiga toxin protein synthesis inhibition reporter; inhibition, % at 38.7 µM; 290,000 tested, 9.2% active; in the data active = inhibition mostly above about 28%, no sharp cut-off; inactive = mostly below about 43%; note: 0% is about no effect
* marks the source's active call; other numbers are inactive results; i = inactive; ? = inconclusive; nt = no result shown; [ ] = remark or other dose. Hits are enriched below; roughly 21% of the tested compounds scored in any of these assays. Unless noted, calls come from the whole dose curve; as a rule, active = well fitted curve in the direction sought with a large enough effect; inconclusive = small, poorly fitted or top-dose-only effect, or another doubt; inactive = no such curve, though single readings can be large; an effect the other way counts as inactive or inconclusive.

SMILES	Sm TGR block	Pf growth 96h	NS1 function inh	Pf growth 48h	Cycloheximide cs	Shiga toxin inh
COc1cc(/C=C2/CCC/C(=C\c3cc(O)c(OC)c(Cl)c3)C2=O)cc(Cl)c1O	0.0%	0.131µM*	-3.6%	?	-0.5	-20.5
Cc1ccc2nc(NC(=O)c3ccc(S(=O)(=O)N4CCC(C)CC4)cc3)sc2c1	-2.6%	nt	nt	nt	nt	nt
COc1ccc(-c2csc(NC(=O)c3ccco3)n2)cc1	-2.4%	-21.5%	-46.5%	270.2%	55.5*	50.1*
O=C(NCCCN1CCOCC1)c1cc(-c2ccccc2)on1	5.1%	nt	-14.3%	59.1%	13.4*	136.6*
O=C(Nc1cccc2ccccc12)/C(Cl)=C/c1ccccc1	2.1%	57.3%	-6.0%	9.0%	41.8*	81.5*
O=C(Nc1ccccc1NC(=O)NC1CCCCC1)NC1CCCCC1	0.0%	nt	-5.1%	32.0%	27.2*	34.8
COc1ccc(N2CCN(C(=O)c3ccc4c(c3)NC(=O)C(CSCc3cccc(F)c3)N4)CC2)cc1 (centres undefined)	44.7µM*	5.4%	25.1%	-19.7%	-3.3	-10.1
COCCn1c(SCC(=O)c2c(N)n(C3CC3)c(=O)[nH]c2=O)nnc1-c1cccc(C)c1	-3.1%	8.28µM*	nt	8.28µM*	nt	nt
CCOC(=O)Cc1csc(NC(=O)CN2C(=O)c3ccccc3C2=O)n1	-10.4%	27.0%	-2.1%	7.9%	-2.8	-3.9
NC(=O)NC(=O)C(Nc1ccc(N2CCCCC2)cc1)c1ccccc1 (centres undefined)	?	131.2%	-6.3%	101.1%	51.3*	121.4*
Cc1cccc(C)c1NC(=S)N/N=C/c1c(Cl)cccc1Cl	11.2%	22.9%	nt	25.8%	-0.8	8.6
Cc1cc(S(=O)(=O)NC2CCCCC2)ccc1OCC(=O)NCC1CCCO1 (centres undefined)	5.8%	41.5%[5.75 µM]	nt	-5.3%	-3.5	17.9
CC(C)OCCCN1CC(=O)N2C(c3cccc([N+](=O)[O-])c3)c3[nH]c4ccccc4c3C[C@H]2C1=O (some centres undefined)	0.0%	?	12.5%	8.28µM*	-0.5	-4.9
COC(/C=C/Nc1ccc(C)cc1)=C(C#N)C#N	3.1%	1.2%	3.6%	10.6%	6.5	-7.0
O=C(/C=C/c1c(F)cccc1Cl)c1ccc(F)cc1	?	78.0%	-6.1%	?	34.7*	131.9*
O=C1Nc2ccccc2N(O)N1c1ccc(S(=O)(=O)N2CCCCCC2)cc1	0.0%	-8.7%	5.5%	-4.6%	0.4	-4.3
O=C(/C=C/c1ccccc1)NC(=S)NNS(=O)(=O)c1ccccc1	11.6%	18.6%	1.8%	9.2%	-3.5	9.0
COc1ccccc1N1CCN(C(=O)COc2cc(C)cc(C)c2)CC1	-5.6%	-0.1%	nt	?	1.2	-12.9
Cc1ccc(NC(=O)CC2CCCC2)c(Br)c1	3.6%	111.3%	-0.7%	88.0%	42.4*	93.0*
COc1ccc(C2/C=C\CN(CC(C)C)C(C)C(=O)N2Cc2ccc(F)cc2)cc1 (centres undefined)	nt	nt	nt	nt	31.2*	142.3*
CCN(CC)CCNC(=O)c1ccc(-n2c(C)cc3c2CCCC3=O)cc1	-8.5%	?	nt	-13.4%	-1.6	-8.5
Cc1ccc(C(=O)Nc2ccc(N3CCN(C)CC3)nc2)cc1	-11.0%	?	nt	413.1%	32.1*	41.3
O=C(NNC(=S)Nc1ccccc1)c1ccco1	-16.3%	220.4%	-3.3%	131.2%	12.2	18.5
Cc1cccc2[nH]c3c(N4CC=C(c5ccc(F)cc5)CC4)ncnc3c12	11.4%	?	-44.5%	10.4µM*	1.9	-4.3
CC(C)C(=O)NC(=S)Nc1ccc(S(=O)(=O)NC2CCCCC2)cc1	?	16.5µM*	-1.3%	3.7%	5.4	18.6
SMILES	Sm TGR block	Pf growth 96h	NS1 function inh	Pf growth 48h	Cycloheximide cs	Shiga toxin inh
C[C@H](N=C1NS(=O)(=O)c2ccccc21)C(=O)OCc1cc([N+](=O)[O-])cc2c1OCOC2	11.6%	40.4%	6.1%	4.0%	-6.9	-3.2
C=CCSc1nc2ccccc2n2cnnc12	5.8%	11.3%	-51.8%	-10.4%[0.00184 µM]	-2.3	-18.4
COCCOC(=O)c1[nH]c2c(c1C)C(=O)CC(c1ccc(N(C)C)cc1)C2 (centres undefined)	-17.5%	?	-4.3%	11.7µM*	13.9*	13.9
CNS(=O)(=O)c1cccc(C(=O)OCc2cc(C(C)=O)ccc2OC)c1	2.82µM*	13.8%	4.5%	56.4%	-2.7	-5.4
Cc1cc(C)c2c(-c3ccc(-c4ccc(C(F)(F)F)cc4)cc3)cc(=O)oc2c1	nt	nt	nt	nt	15.9	i
COc1cccc(-c2nc(CS(=O)(=O)CC(=O)NC3CCCC3)c(C)o2)c1	44.7µM*	37.5%	-9.6%	14.0%	-0.6	15.1
Cc1ccc(S(=O)(=O)CCC#N)cc1	5.4%	2.9%	-2.4%	9.2%	-2.7	1.2
Cc1ccc(C(=O)NCc2ccccc2)cc1Br	-7.2%	?	-19.1%	18.2%	17.1*	24.1
O=[N+]([O-])c1ccc(O)c(C(C#Cc2ccccc2)N2CCOCC2)c1 (centres undefined)	-6.9%	9.8%	19.6%	-18.5%	25.9*	66.2*
CCn1c(-c2csc3c2CCC(C)C3)n[nH]c1=S (centres undefined)	-2.5%	-2.1%	-4.5%	8.6%	-0.7	-14.7
N#Cc1cccc(NC(=O)CNc2cccc(S(=O)(=O)N3CCCC3)c2)c1	-2.6%	?	nt	10.4µM*	nt	nt
Cc1ccc(NC(=O)CN2C(=O)S/C(=C\c3cc(C)n(-c4ccc(C(=O)O)cc4)c3C)C2=O)cc1	nt	?	12.5%	15.9%	5.5	10.9
CCCOc1ccc(/C=N/NC(=O)c2ccc3c(c2)OCO3)c(OCCC)c1	-8.2%	?	10.1%	5.86µM*	0.9	24.4
COc1ccc(-c2csc(NC(=O)CCNC(=O)c3ccco3)n2)cc1OC	-0.8%	?	nt	11.7µM*	nt	nt
CSc1ccccc1C(=O)Nc1cccc(C)c1	-13.0%	3.8%	-7.4%	nt	10.9	-3.8
Clc1cccc(Cl)c1CN1CCN(c2ncccn2)CC1	?	?	-17.4%	-8.9%	2.2	8.1
Cc1ccc(-n2ncc(C(=O)N3CCCCC3)c2C2CCN(C(=O)OC(C)(C)C)CC2)c(C)c1	8.7%	nt	nt	nt	nt	nt
CCc1cccc(NC(=O)CCS(=O)(=O)c2ccc3nc(C)sc3c2)c1	-1.8%	nt	nt	nt	nt	nt
CCn1c(COc2ccccc2C)nnc1SCC(=O)CC(=O)Nc1ccccc1	-25.2%	25.7%	?	10.4µM*	5.3	-1.7
CC(=O)Nc1nc2ccc(NC(=O)c3ccco3)cc2s1	-0.1%	148.7%	10.3%	nt	45.1*	54.9*
CCCCC[CH2][Hg][S]C1=C2N=CNC2NC(N)=N1 (centres undefined)	nt	nt	-65.2%	nt	nt	nt
